# High-throughput results as filed in PubChem.
# Pf growth 48h = P. falciparum growth inhibition at 48 hours (one generation) | P. falciparum luciferase growth in erythrocytes, 48 h | AID 504832 | Potency, µM (series often up to 28.7 µM), usual class: inhibitors | 310,000 compounds, 5.9% hits
#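 Parasite viability was followed by luminescence of a genomically integrated firefly luciferase. Cultures held 0.1% parasitemia at 2% hematocrit (final), incubated under 5% CO2 at 37 C.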
# Sm TGR block = inhibitors of Schistosoma mansoni thioredoxin glutathione reductase | Q962Y6 | purified TGR, DTNB reduction, TNB absorbance 405 nm | Potency, µM (titrated, usually from 114 µM), usual class: inhibitors | 360,000 compounds, 3% hits; note: nearly all actives have a fitted effect of over 60% in size
#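 Kinetic colorimetric format: TGR-catalysed, NADPH-driven DTNB reduction monitored via TNB absorbance. Enzyme dispensed at 20 nM; compound exposure 15 min at room temperature before reaction start.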
# AMA1-RON2 inh = disrupts binding of P. falciparum AMA1 to RON2; AlphaScreen AMA1-biotinylated RON2 peptide binding; Potency, µM (top dose mostly 58.2 µM), actives largely listed as inhibitors; 360,000 compounds, 0.2% hits; AID 720542; note: nearly all actives have a fitted effect of over 45% in size
#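 AMA1 (3D7) with his tag at 25 nM final met compounds first, then biotinylated RON2 peptide at 25 nM; detection used donor plus acceptor beads, 10 µg/mL apiece, read by AlphaScreen after 30 min at room temperature.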
# Pf growth 96h = P. falciparum growth inhibition at 96 hours. Potency, µM (titrated, usually from 28.7 µM), actives largely listed as inhibitors. AID 504834. 320,000 compounds, 6.9% hits. P. falciparum luciferase reporter growth, 96 h
#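 Two-generation exposure (96 h) targets delayed-death phenotype. Reporter parasites carrying integrated firefly luciferase, in red cells at 2% hematocrit and 0.05% parasitemia final, kept at 37 C, 5% CO2; luminescence loss indicates inhibition.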
# NS1 function inh = inhibitors of influenza NS1 protein function; Potency, µM (top dose mostly 46.1 µM); 270,000 compounds, 0.4% hits; AID 2326; calls by dose curve; note: actives are rising curves; nearly all actives have a fitted effect of over 50% in size
#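 Growth recovery, yeast-based: influenza A NS1 expressed in S. cerevisiae causes slow growth, and suppressors are detected by OD600. The parent strain without NS1 is used as positive control.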
# A number is an active result; i = inactive; ? = inconclusive; nt = no result given; [ ] = dose if it differs, or a comment. Hits are enriched below; roughly 11% of the tested compounds scored in any of these assays. Unless noted, calls come from the whole dose curve; as a rule, active = well fitted curve in the direction sought with a large enough effect; inconclusive = small, poorly fitted or top-dose-only effect, or another doubt; inactive = no such curve, though single readings can be large; an effect the other way counts as inactive or inconclusive.
SMILES,Pf growth 48h,Sm TGR block,AMA1-RON2 inh,Pf growth 96h,NS1 function inh
Cc1cc(OCC(=O)NCCc2cccc(F)c2)c2c(C)cc(=O)oc2c1,?,i,i,?,i
COc1ccccc1-c1nc(COc2ccc(Cl)cc2Cl)no1,i,i,i,i,i
COc1cc(/C=C\C(=O)O)cc(S(=O)(=O)N2CCCCCC2)c1OC,i,?,i,?,i
CCn1cc(C(=O)NCCCOC)c(=O)c2cc(S(=O)(=O)N3CCc4ccccc4C3)ccc21,nt,i,nt,nt,nt
COc1cc(Nc2ccc(C)cc2)c([N+](=O)[O-])nc1[N+](=O)[O-],?,25µM,i,i,i
COc1ccc2nc(Nc3ccc4c(c3)OCO4)sc2c1,i,i,i,i,?
O=C(CNC(=O)c1n[nH]c2ccccc12)Nc1ccc(F)c(F)c1F,nt,nt,i[11.6 µM],nt,nt
COc1c(O)cc2c(c1OC)-c1ccc(OC)c(=O)cc1C(NC(C)=O)CC2 (stereo unspecified),nt,nt,i,nt,nt
CC(=O)c1ccc(-c2ccc(C(=O)NCC3CCCO3)o2)cc1 (stereo unspecified),i,35.5µM,i,i,nt
COc1ccc(S(=O)(=O)NCC(c2ccco2)N2CCN(c3ccc(F)cc3)CC2)cc1C (stereo unspecified),nt,i,nt,nt,nt
CCCCCn1c(=S)[nH]c2ncccc2c1=O,i,i,i,9.3µM,i
O=[N+]([O-])c1cc(C(F)(F)F)ccc1N1CCN(S(=O)(=O)c2ccc3ccccc3c2)CC1,?,i,i,i,i
CCOC(=O)C1CCN(C(=O)CCc2nc3sc4c(c3c(=O)[nH]2)CCCC4)CC1,i,i,i,i,nt
CCOC(=O)c1ccc(NC(=O)COc2ccccc2CNC2CCCC2)cc1,4.7µM,i,i,i,i
CCOc1ccccc1NC(=O)COc1coc(CN2CCc3ccccc32)cc1=O,12µM,i,?,?,nt
Cc1ccc(NC(=O)Cn2cc(C(F)(F)F)cc(Cl)c2=O)cc1S(=O)(=O)N1CCCCC1,?,i,i,?,nt
CCC(=O)c1ccc(N2CCN(S(=O)(=O)c3ccccc3)CC2)c(F)c1,i,i,i,9.28µM,i
Cc1ccc(C)n1-c1ccc(C(=O)NCC2CCCO2)cc1 (stereo unspecified),i,39.8µM,i,10.4µM,i
O=C(Oc1cccnc1)c1ccccc1[N+](=O)[O-],i,i,i,?,i
CCN(CC)C(=O)Cn1c(=O)n(-c2ccc(Cl)cc2)c(=O)c2c3c(sc21)CCCCC3,nt,i,nt,nt,nt
Cc1ccc2c(c1)N(C)/C(=C/c1cccc[n+]1CCO)S2,1.85µM,i,i,i,i
O=C(CN1CCSC1=NCc1ccccc1)c1ccc(Cl)c(Cl)c1,?,i,i[2.32 µM],9.3µM,i
COc1ccc(/C=N/N=C2\SC(CC(=O)O)C(=O)N2c2ccccc2)cc1 (stereo unspecified),i,i,i,1.7µM,i
O=C1C(=O)N(C2CCN(S(=O)(=O)c3ccccc3)CC2)CCN1Cc1ccccc1,nt,i,nt,nt,nt
COc1cccc(-n2c(=O)c3cc(OC)c(OC)cc3n(CC(=O)Nc3ccccc3)c2=O)c1,nt,i,nt,nt,nt
SMILES,Pf growth 48h,Sm TGR block,AMA1-RON2 inh,Pf growth 96h,NS1 function inh
CC1=CC(=C(C#N)c2nc3ccccc3s2)C=C(C)N1Cc1ccco1,3.3µM,i,i,nt,i
CC(C)c1ccc(S(=O)(=O)N2CCN(CC(=O)c3ccc(O)c(O)c3)CC2)cc1,i,25µM,nt,i,i
Cc1cccc(C(=O)N2CCc3cc(-c4csc(NC(=O)CN5CCCC5)n4)ccc32)c1,?,i,i,?,i
O=C(Nc1ccccc1)N1CCn2c1nc1ccccc12,i,i,i,i,i
Cc1noc(C)c1NC(=O)NCCN1CCN(Cc2ccccc2)CC1,i,i,i,i,i
Oc1ccc(/C=N/Nc2ccc3ccccc3c2)c(O)c1,?,45µM,i,?,nt
CC(=O)c1c(C)[nH]c(C(=O)CN2C(=O)NC3(CCCCC3)C2=O)c1C,i,i,i,i,nt
Oc1ccc(/C=N/Nc2ccnc3cc(Cl)ccc23)c(O)c1,0.59µM,i,i,0.37µM,i
O=C1CC(c2ccccc2Cl)=NN(c2ncnc3ccccc23)C1=O,i,i,i,i,nt
CC(C)(C)[C@H]1C=C(C(=O)N2CCN(Cc3ccc4c(c3)OCO4)CC2)O[C@@H](OCCCCO)C1,?,i,i,?,i
CCC1Sc2ccc(S(=O)(=O)N3CCN(c4ccccc4)CC3)cc2NC1=O (stereo unspecified),?,i,i,10.4µM,i
COC(=O)c1scc(S(=O)(=O)C(C)C)c1N/N=C(\C#N)C(=O)c1ccc(Cl)cc1,?,i,i,i,i
CCOc1ccc(NC(=O)c2ccc3c(SCC(=O)O)c4c(nc3c2)CCC4)cc1,nt,i,nt,nt,nt
CN1CCN(C(=O)C(=O)c2cn(CC(=O)N3CCCCCC3)c3ccccc23)CC1,nt,nt,i,nt,nt
Cc1cc(N/N=C/c2cccc(Cl)c2)nc(-n2nc(C)cc2C)n1,1.2µM,i,i,?,i
Cc1ccc2[nH]c(=O)c(CN(CCO)Cc3nnnn3CCc3ccccc3)cc2c1,i,i,i,8.3µM,i
COc1ccc(N(CC(=O)NCc2ccccc2Cl)S(=O)(=O)c2c(C)nn(C)c2C)cc1,nt,i,nt,nt,nt
CCc1cc(=O)oc2c(C)c(OCC(=O)N3CCCc4ccccc43)ccc12,12µM,i,i,nt,i
COc1ccc(CC(=O)Nc2ccc(F)c(Cl)c2)cc1S(=O)(=O)N1CCOCC1,6.6µM,i,i,?,nt
